# Results reported in PubChem BioAssay AID493201 (National Center for Advancing Translational Sciences (NCATS), 2011).
# Records with an inconclusive call do not appear. Active and inactive are the calls of the source. The call rests on the fitted dose curve; in most records, active means well fitted activation curve with a large enough effect; inconclusive means small, poorly fitted or top-dose-only effect; inactive means no such curve, though single readings can be large or run the other way.
# Experiment: qHTS Assay for Identifying a Potential Treatment of Ataxia-Telangiectasia: Secondary assay (no NCS) hit validation;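 further: phosphorylated KAP1 signal as a proxy for ATM-like kinase activity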; on activation: 0% is about no effect
# Settings: A-T patient fibroblasts, AlphaLISA, no DNA damage added, 90 min; series mostly up to 76.9 µM; activation: at the top concentration
# From the text: NIH Chemical Genomics Center [NCGC]
# NIH Molecular Libraries Probe Centers Network [MLPCN]
# Assay Submitter (PI): Wei Zheng and Yosef Shiloh
# Ataxia-telangiectasia (A-T) is a devastating and progressive disease for which, there is no cure. Although A-T is a multisystem disease, it is stereotyped characterized by its neurological symptoms such as truncal ataxia, due to cerebellar cortical degeneration of the Purkinje and granule cells. Other symptoms of A-T are telangiectasias (dilated blood vessels), primary immunodeficiency, marked sensitivity to ionizing radiation (IR), chromosomal instability and predisposition to cancer.
# The underlying genetic cause of A-T is null mutations in the ATM (A-T mutated) gene. ATM is a nuclear serine/threonine kinase that functions as a master regulator of the cellular responses to double strand breaks (DSBs) in the DNA. Upon activation by DSBs, ATM phosphorylates a plethora of downstream targets, including KAP-1 on […]. KAP-1 phosphorylation occurs shortly in response to DSBs and mediates global chromatin relaxation, which facilitates DSB repair. To screen for small molecules that will compensate for the loss of ATM in cells derived from A-T patients, we monitored KAP-1 phosphorylation as a readout for ATM-like activity using an AlphaLISA assay. This secondary assay omits NCS, which creates double-stranded DNA breaks.
# Step,Parameter,Value,Description
# 1. Cell Plating, 3 ul, 500 cells/well in OPTI-MEM, 1% FBS, 1% Pen/Strep
# 3. Library compounds, 23 nl, 76.7 - 0.61uM dilution series final concentration
# 4. Incubation, 60 min, 37C, 5% CO2, 95% humidity
# 6. Incubation, 30 min, 37C, 5% CO2, 95% humidity
# 7. Reagent, 1 ul, Premixed detection reagents and lysis buffer
# 8. Reagent, 1 ul, 0.6% Antifoam A
# 9. Incubation, 6 hr, 25C, 95% humidity
# 10. Readout, EnVision, EnVision plate reader. AlphaScreen 1536-well protocol
# Cells were plated using medium-binding white solid-bottom tissue culture treated Kalypsys plates. Multidrop dispense of 3 uL of F2112 (hTERT immortalized A-T patient fibroblast cells). Detection reagent and lysis buffer was 3.75nM Rab-a-pKAP1 antibody bound to 75 ng/ul AlphaScreen SA donor bead, 3.75 nM Biot-M-a-KAP1 antibody bound to AlphaLISA protein A acceptor bead, 0.5x protease inhibitor cocktail and 0.25x PerkinElmer lysis buffer. EnVision protocol for 1536-well AlphaScreen read (30ms excitation, 100ms read), about 10 min/plate.
# Potency means the concentration at half of the fitted maximal effect.
Compound,activation,Potency
CN1CCN(c2ccc([N+](=O)[O-])c3no[n+]([O-])c23)CC1,3.23% (inactive),
CCN(CC)S(=O)(=O)c1cccc(N=Nc2c(O)n(CC)c(=S)n(CC)c2=O)c1,,18.4 µM (active)
C/C=C/c1ccc2c(c1)OCO2,58.1% (inactive),
Cc1ccc(-n2c(O)c(C=NCC3CCCO3)c(=O)[nH]c2=O)c(C)c1 (stereo not drawn),12.2% (inactive),
CCN(CC)S(=O)(=O)c1ccc(C(=O)NC2CN3CCC2CC3)cc1 (stereo not drawn),-4.35% (inactive),
CCN1C(=O)N(CC)C(=O)C2(Cc3ccccc3N3CCN(c4ccccc4)CC32)C1=O (stereo not drawn),-9.68% (inactive),
O=C1Nc2ccccc2C1Cc1nc2ccccc2c(=O)n1-c1ccccc1 (stereo not drawn),16.9% (inactive),
COC(=O)C1=C(c2ccc(OCc3ccccc3)cc2)C[C@@H]2CC[C@H]1N2C(=O)NCc1cccc(C(F)(F)F)c1,,4.12 µM (active)
CCCCC(=O)N/N=C/c1c(O)n(CCC2=CCCCC2)c(=O)[nH]c1=O,,14.6 µM (active)
CC1(C)C[C@H]2C=C(C=O)[C@]3(C=O)C[C@]3(C)[C@H]2C1,-1.69% (inactive),
CCc1ccc(N2C(=O)NC(=O)/C(=C\C=C\c3ccco3)C2=O)cc1,-11% (inactive),
Cc1cc(O)c2c(c1)C(=O)C13C(=C2O)C(=O)[C@H]2[C@@H](O)[C@@H]1[C@H]1[C@H](O)[C@@H]3C(=O)C3=C(O)c4c(O)cc(C)cc4C(=O)C312 (stereo partly drawn),10.8% (inactive),
CC(C)c1ccc(-n2c(O)c(C=NC(CCS(C)=O)C(=O)O)c(=O)[nH]c2=S)cc1 (stereo not drawn),-11.9% (inactive),
CN1CCCC(C(O)(c2ccccc2)c2ccccc2)C1 (stereo not drawn),18.6% (inactive),
Cc1ccc(C)c(NP(=O)(Oc2ccccc2)Oc2ccccc2)c1,13.9% (inactive),
S=c1[nH]nc(Cn2c(-c3ccccn3)nc3ccccc32)n1-c1ccc2c(c1)OCCO2,,41.2 µM (active)
Cc1nc2ccccc2c(=O)n1-c1ccc(F)cc1F,33.3% (inactive),
Cc1cccc(N2C(=O)NC(=O)/C(=C\C=C\c3ccco3)C2=O)c1,0% (inactive),
